About 7,900 targets were measured; listed, in parts, are those with a hit and a random draw of the rest. About 0.6% of all pairs of compound and target were hits.
Experiments:
Test in all cases: log2 fold change, soluble protein after heating vs DMSO (PISA); higher = thermal stabilisation; K562 cells, 10 uM, 30 min; active = over 0.2 and 3.5 SD of the protein, either way, in both replicates (recomputed)
bafetinib = compound: Cc1ccc(NC(=O)c2ccc(CN3CC[C@H](N(C)C)C3)c(C(F)(F)F)c2)cc1Nc1nccc(-c2cncnc2)n1 [bafetinib]
Summary of the method: (§1)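 Soluble protein was defined as the supernatant after 21,000xg for 90 min. It came from K562 cells at 2×10^6 cells/mL given 10 μM compound for 30 min, heated in aliquots for 3 min across 48°C-58°C, pooled, and extracted in PBS with 0.5% NP-40 at 4°C, and was quantified by TMTpro 16plex LC-MS/MS with equalised channel sums. Thermal stability against control samples, from duplicates, is reported as log2 fold change.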

[1] = compound: Cc1cccc(CC(=O)N2CCc3c2ccc(-c2cn(C)c4ncnc(N)c24)c3F)n1
Summary of the method: as §1

nilotinib = compound: Cc1cn(-c2cc(NC(=O)c3ccc(C)c(Nc4nccc(-c5cccnc5)n4)c3)cc(C(F)(F)F)c2)cn1 [nilotinib]
Summary of the method: as §1

[2] = compound: Cc1nc(Nc2n[nH]c3c2CN(C(=O)N[C@H](CN(C)C)c2ccccc2)C3(C)C)c2sccc2n1
Summary of the method: as §1

dasatinib = compound: Cc1nc(Nc2ncc(C(=O)Nc3c(C)cccc3Cl)s2)cc(N2CCN(CCO)CC2)n1 [dasatinib]
Summary of the method: as §1

[3] = compound: Cc1ncc(-c2ccnc(Nc3ccc(S(C)(=O)=O)cc3)n2)n1C(C)C
Summary of the method: as §1

[4] = compound: Cn1cc(-c2ccc3c(c2)CCN3C(=O)Cc2cccc(C(F)(F)F)c2)c2c(N)ncnc21
Summary of the method: as §1

[5] = compound: Cn1cc(-c2ccc3nnc(C(F)(F)c4ccc5ncccc5c4)n3n2)cn1
Summary of the method: as §1

tipifarnib = compound: Cn1cncc1[C@@](N)(c1ccc(Cl)cc1)c1ccc2c(c1)c(-c1cccc(Cl)c1)cc(=O)n2C [tipifarnib]
Summary of the method: as §1

mubritinib = compound: FC(F)(F)c1ccc(/C=C/c2nc(COc3ccc(CCCCn4ccnn4)cc3)co2)cc1 [mubritinib]
Summary of the method: as §1

Measured: log2 fold change

SUPT16H (UniProt Q9Y5B9)
inactive: bafetinib 0.006 | [1] 0.049 | nilotinib 0.011 | [2] -0.088 | dasatinib -0.269 | [3] -0.103 | [4] 0.073 | [5] 0.108 | tipifarnib -0.088 | mubritinib 0.047

SPART (UniProt Q8N0X7)
Sequence of UniProt Q8N0X7 (Q8N0X7 whole entry, looked up): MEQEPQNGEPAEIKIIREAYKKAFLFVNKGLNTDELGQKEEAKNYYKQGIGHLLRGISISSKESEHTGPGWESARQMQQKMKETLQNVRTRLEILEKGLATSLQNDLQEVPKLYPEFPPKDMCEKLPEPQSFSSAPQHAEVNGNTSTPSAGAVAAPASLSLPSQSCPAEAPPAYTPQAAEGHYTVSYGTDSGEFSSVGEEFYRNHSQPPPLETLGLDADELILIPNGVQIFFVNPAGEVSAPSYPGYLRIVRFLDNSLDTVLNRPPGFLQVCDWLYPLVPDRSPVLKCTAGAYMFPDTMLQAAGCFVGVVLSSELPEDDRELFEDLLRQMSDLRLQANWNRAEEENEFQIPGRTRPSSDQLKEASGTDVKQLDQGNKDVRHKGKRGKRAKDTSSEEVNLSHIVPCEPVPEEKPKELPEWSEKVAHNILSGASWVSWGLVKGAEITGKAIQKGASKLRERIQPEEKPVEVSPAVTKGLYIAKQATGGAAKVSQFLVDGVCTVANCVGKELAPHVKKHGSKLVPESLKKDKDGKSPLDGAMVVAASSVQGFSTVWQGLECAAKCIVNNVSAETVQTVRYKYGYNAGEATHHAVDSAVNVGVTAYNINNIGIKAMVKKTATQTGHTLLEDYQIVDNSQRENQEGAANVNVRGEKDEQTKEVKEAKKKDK
inactive: bafetinib -0.041 | [1] -0.024 | nilotinib -0.047 | [2] -0.006 | dasatinib -0.117 | [3] 0.051 | [4] -0.025 | [5] 0.059 | tipifarnib -0.077 | mubritinib 0.063

SMG1 (UniProt Q96Q15)
inactive: bafetinib 0.059 | [1] -0.012 | nilotinib 0.03 | [2] -0.061 | dasatinib -0.266 | [3] -0.015 | [4] -0.035 | [5] 0.023 | tipifarnib -0.098 | mubritinib 0.064

STAT3 (UniProt P40763)
inactive: bafetinib -0.015 | [1] -0.003 | nilotinib -0.097 | [2] -0.216 | dasatinib -0.141 | [3] 0.026 | [4] -0.027 | [5] 0.013 | tipifarnib -0.172 | mubritinib 0.024

SPPL2B (UniProt Q8TCT7)
inactive: bafetinib -0.087 | [1] 0.066 | nilotinib -0.016 | [2] -0.006 | dasatinib -0.066 | [3] 0.009 | [4] 0.116 | [5] -0.118 | tipifarnib 0.036 | mubritinib -0.008

SNX3 (UniProt O60493)
Sequence of UniProt O60493 (O60493 whole entry, looked up): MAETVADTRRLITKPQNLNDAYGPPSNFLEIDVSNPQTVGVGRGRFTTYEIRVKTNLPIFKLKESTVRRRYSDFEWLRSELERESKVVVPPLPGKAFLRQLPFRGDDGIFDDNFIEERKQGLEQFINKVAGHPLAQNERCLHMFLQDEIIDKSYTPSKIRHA
active: [3] -0.339
inactive: bafetinib 0.01 | [1] 0.032 | nilotinib -0.034 | [2] 0.035 | dasatinib -0.163 | [4] -0.03 | [5] 0.001 | tipifarnib 0.019 | mubritinib -0.108

SNX6 (UniProt Q9UNH7)
Sequence of UniProt Q9UNH7 (Q9UNH7 whole entry, looked up): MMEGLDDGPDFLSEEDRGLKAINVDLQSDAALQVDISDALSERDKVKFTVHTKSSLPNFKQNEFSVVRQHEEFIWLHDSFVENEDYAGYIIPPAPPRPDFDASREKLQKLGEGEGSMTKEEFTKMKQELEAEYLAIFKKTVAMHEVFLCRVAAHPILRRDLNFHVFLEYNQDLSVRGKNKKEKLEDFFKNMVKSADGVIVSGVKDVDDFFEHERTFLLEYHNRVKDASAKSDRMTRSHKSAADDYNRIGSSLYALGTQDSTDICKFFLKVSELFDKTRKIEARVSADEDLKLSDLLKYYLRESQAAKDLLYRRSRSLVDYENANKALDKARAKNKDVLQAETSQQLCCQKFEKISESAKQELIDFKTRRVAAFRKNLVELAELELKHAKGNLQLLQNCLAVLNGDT
active: [3] -0.47
inactive: bafetinib -0.132 | [1] 0.138 | nilotinib -0.214 | [2] 0.012 | dasatinib -0.176 | [4] 0.094 | [5] 0.019 | tipifarnib -0.045 | mubritinib 0.058

SOAT1 (UniProt P35610)
inactive: bafetinib 0.085 | [1] 0.011 | [2] -0.001 | dasatinib 0.257 | [3] -0.021 | [4] 0.031 | [5] -0.058 | tipifarnib 0.039 | mubritinib 0.096
active: nilotinib 0.566

SRSF2 (UniProt Q01130)
Sequence of UniProt Q01130 (Q01130 whole entry, looked up): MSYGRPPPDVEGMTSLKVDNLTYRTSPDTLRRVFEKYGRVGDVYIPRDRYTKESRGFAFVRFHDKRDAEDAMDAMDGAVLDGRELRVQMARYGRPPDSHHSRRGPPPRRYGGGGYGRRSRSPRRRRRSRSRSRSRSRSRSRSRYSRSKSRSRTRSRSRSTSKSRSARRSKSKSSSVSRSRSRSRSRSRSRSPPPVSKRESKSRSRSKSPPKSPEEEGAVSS
active: [2] -0.541
inactive: bafetinib 0.02 | [1] -0.062 | nilotinib 0.007 | dasatinib 0.074 | [3] 0.034 | [4] -0.058 | [5] 0 | tipifarnib 0.085 | mubritinib -0.011

SRSF3 (UniProt P84103)
Sequence of UniProt P84103 (P84103 whole entry, looked up): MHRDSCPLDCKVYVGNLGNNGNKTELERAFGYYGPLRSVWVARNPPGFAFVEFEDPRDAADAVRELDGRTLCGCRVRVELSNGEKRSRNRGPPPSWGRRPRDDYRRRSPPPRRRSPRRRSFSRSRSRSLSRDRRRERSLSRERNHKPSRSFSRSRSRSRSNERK
inactive: bafetinib 0.126 | [1] -0.028 | nilotinib 0.075 | dasatinib 0.173 | [3] 0.082 | [4] -0.199 | [5] -0.154 | tipifarnib 0.134 | mubritinib -0.097
active: [2] -0.544

SYMPK (UniProt Q92797)
Sequence of UniProt Q92797 (Q92797 whole entry, looked up): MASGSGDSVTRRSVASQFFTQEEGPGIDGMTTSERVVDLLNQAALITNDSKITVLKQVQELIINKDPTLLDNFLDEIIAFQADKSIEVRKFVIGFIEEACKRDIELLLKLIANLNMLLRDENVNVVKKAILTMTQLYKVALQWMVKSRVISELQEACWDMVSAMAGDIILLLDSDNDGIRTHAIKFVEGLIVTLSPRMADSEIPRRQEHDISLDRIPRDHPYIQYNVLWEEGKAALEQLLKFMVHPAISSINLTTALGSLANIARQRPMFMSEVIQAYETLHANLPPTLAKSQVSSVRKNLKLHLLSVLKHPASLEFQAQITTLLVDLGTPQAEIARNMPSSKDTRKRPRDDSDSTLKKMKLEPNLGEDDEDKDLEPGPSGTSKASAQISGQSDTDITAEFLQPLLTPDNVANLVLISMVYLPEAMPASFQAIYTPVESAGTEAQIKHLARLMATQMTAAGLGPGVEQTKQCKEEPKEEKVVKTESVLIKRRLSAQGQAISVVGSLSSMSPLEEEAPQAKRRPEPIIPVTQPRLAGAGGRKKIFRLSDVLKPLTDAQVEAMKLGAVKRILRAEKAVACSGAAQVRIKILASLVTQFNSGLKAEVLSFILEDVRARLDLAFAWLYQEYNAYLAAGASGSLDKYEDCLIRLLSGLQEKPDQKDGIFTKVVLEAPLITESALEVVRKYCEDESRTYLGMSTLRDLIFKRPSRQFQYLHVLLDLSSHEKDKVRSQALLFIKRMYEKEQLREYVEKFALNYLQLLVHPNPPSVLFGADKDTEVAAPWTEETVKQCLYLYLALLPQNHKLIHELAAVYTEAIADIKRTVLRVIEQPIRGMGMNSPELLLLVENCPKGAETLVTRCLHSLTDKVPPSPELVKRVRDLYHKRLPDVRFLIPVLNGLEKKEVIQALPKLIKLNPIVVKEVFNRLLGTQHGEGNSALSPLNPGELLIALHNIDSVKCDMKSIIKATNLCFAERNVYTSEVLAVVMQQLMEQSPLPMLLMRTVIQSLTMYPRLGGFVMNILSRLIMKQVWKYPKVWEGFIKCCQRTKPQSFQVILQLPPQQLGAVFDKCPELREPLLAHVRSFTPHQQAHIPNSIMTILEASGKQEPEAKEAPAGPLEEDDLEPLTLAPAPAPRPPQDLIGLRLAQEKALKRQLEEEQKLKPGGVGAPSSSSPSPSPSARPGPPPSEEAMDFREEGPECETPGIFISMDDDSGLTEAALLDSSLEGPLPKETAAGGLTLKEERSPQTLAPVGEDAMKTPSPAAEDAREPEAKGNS
inactive: bafetinib -0.027 | [1] 0.036 | nilotinib -0.192 | [2] -0.001 | dasatinib -0.156 | [3] 0.037 | [4] -0.017 | [5] -0.043 | tipifarnib -0.152 | mubritinib 0.015

THYN1 (UniProt Q9P016)
inactive: bafetinib 0.009 | [1] -0.028 | nilotinib -0.021 | [2] 0.044 | dasatinib -0.097 | [3] -0.009 | [4] -0.015 | [5] 0.013 | tipifarnib -0.036 | mubritinib 0.031

TAF9 (UniProt Q16594)
inactive: bafetinib -0.076 | [1] -0.026 | nilotinib 0.061 | [2] -0.031 | dasatinib 0.146 | [3] -0.086 | [4] -0.12 | [5] -0.011 | tipifarnib 0.077 | mubritinib -0.005

TAX1BP1 (UniProt Q86VP1)
inactive: bafetinib 0.011 | [1] -0.095 | nilotinib -0.086 | [2] 0.011 | dasatinib -0.024 | [3] 0.047 | [4] -0.068 | [5] 0.027 | tipifarnib 0.092 | mubritinib 0.045

TK1 (UniProt P04183)
inactive: bafetinib -0.04 | [1] -0.028 | nilotinib -0.002 | [2] 0.028 | dasatinib 0.032 | [3] -0.036 | [4] 0.015 | [5] 0 | tipifarnib 0 | mubritinib 0.056

TIPRL (UniProt O75663)
inactive: bafetinib -0.052 | [1] 0.066 | nilotinib -0.022 | [2] -0.025 | dasatinib -0.103 | [3] -0.035 | [4] 0.032 | [5] 0.048 | tipifarnib -0.16 | mubritinib 0.098

SMC5 (UniProt Q8IY18)
inactive: bafetinib 0.02 | [1] -0.029 | nilotinib 0 | [2] -0.095 | dasatinib 0.05 | [3] 0.082 | [4] 0.006 | [5] -0.102 | tipifarnib 0.032 | mubritinib -0.004

SMIM20 isoform 2 (UniProt Q8N5G0)
inactive: bafetinib -0.011 | [1] -0.011 | nilotinib -0.037 | [2] -0.001 | dasatinib 0.012 | [3] -0.102 | [4] 0.05 | [5] 0.156 | tipifarnib 0.017 | mubritinib 0.009

SUN2 (UniProt Q9UH99)
inactive: bafetinib -0.04 | [1] 0.016 | nilotinib -0.007 | [2] -0.036 | dasatinib 0.004 | [3] -0.071 | [4] -0.052 | [5] -0.008 | tipifarnib 0.013 | mubritinib -0.064

SLC7A6 (UniProt Q92536)
inactive: bafetinib 0.042 | [1] 0.029 | nilotinib 0.046 | [2] 0.008 | dasatinib 0.04 | [3] -0.007 | [4] 0.024 | [5] -0.087 | tipifarnib -0.016 | mubritinib 0.049

SNRNP40 (UniProt Q96DI7)
inactive: bafetinib 0.018 | [1] -0.023 | nilotinib 0.054 | [2] 0.166 | dasatinib 0.1 | [3] 0.119 | [4] -0.051 | [5] -0.021 | tipifarnib 0.038 | mubritinib 0.006

SRFBP1 (UniProt Q8NEF9)
inactive: bafetinib 0.075 | [1] -0.014 | nilotinib 0.303 | [2] -0.031 | dasatinib 0.095 | [3] -0.066 | [4] -0.163 | [5] -0.044 | tipifarnib 0.177 | mubritinib -0.129

SRSF7 (UniProt Q16629)
inactive: bafetinib 0.073 | [1] -0.055 | nilotinib 0.156 | dasatinib 0.171 | [3] 0.044 | [4] -0.177 | [5] -0.126 | tipifarnib 0.181 | mubritinib -0.128
active: [2] -0.642

STXBP5 (UniProt Q5T5C0)
inactive: bafetinib -0.032 | [1] 0.017 | nilotinib 0.003 | [2] -0.025 | dasatinib -0.06 | [3] -0.003 | [4] 0.021 | [5] -0.026 | tipifarnib -0.049 | mubritinib -0.021

SNRNP27 (UniProt Q8WVK2)
Sequence of UniProt Q8WVK2 (Q8WVK2 whole entry, looked up): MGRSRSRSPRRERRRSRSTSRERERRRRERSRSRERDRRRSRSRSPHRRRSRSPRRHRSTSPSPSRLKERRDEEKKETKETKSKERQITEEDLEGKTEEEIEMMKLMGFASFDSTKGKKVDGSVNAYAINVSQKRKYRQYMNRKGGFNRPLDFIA
inactive: bafetinib -0.015 | [1] -0.079 | nilotinib 0.087 | dasatinib 0.045 | [3] -0.064 | [4] -0.078 | [5] 0.031 | tipifarnib 0.032 | mubritinib 0.059
active: [2] -0.487

SMCHD1 (UniProt A6NHR9)
inactive: bafetinib 0.306 | [1] 0 | nilotinib 0.037 | [2] -0.011 | dasatinib -0.319 | [3] -0.044 | [4] -0.061 | [5] -0.084 | tipifarnib -0.003 | mubritinib -0.136

SSR3 isoform 2 (UniProt Q9UNL2)
Sequence of UniProt Q9UNL2 (Q9UNL2 whole entry, looked up): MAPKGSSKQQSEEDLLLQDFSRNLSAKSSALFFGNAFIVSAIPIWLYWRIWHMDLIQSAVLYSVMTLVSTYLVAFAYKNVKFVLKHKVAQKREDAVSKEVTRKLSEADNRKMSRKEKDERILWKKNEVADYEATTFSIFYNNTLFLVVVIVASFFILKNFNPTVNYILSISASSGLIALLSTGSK
inactive: bafetinib -0.064 | [1] 0.034 | nilotinib -0.006 | [2] 0.029 | dasatinib 0.006 | [3] -0.047 | [4] 0.107 | [5] -0.167 | tipifarnib 0.084 | mubritinib 0.049

TJP1 (UniProt Q07157)
Sequence of UniProt Q07157 (Q07157 whole entry, looked up): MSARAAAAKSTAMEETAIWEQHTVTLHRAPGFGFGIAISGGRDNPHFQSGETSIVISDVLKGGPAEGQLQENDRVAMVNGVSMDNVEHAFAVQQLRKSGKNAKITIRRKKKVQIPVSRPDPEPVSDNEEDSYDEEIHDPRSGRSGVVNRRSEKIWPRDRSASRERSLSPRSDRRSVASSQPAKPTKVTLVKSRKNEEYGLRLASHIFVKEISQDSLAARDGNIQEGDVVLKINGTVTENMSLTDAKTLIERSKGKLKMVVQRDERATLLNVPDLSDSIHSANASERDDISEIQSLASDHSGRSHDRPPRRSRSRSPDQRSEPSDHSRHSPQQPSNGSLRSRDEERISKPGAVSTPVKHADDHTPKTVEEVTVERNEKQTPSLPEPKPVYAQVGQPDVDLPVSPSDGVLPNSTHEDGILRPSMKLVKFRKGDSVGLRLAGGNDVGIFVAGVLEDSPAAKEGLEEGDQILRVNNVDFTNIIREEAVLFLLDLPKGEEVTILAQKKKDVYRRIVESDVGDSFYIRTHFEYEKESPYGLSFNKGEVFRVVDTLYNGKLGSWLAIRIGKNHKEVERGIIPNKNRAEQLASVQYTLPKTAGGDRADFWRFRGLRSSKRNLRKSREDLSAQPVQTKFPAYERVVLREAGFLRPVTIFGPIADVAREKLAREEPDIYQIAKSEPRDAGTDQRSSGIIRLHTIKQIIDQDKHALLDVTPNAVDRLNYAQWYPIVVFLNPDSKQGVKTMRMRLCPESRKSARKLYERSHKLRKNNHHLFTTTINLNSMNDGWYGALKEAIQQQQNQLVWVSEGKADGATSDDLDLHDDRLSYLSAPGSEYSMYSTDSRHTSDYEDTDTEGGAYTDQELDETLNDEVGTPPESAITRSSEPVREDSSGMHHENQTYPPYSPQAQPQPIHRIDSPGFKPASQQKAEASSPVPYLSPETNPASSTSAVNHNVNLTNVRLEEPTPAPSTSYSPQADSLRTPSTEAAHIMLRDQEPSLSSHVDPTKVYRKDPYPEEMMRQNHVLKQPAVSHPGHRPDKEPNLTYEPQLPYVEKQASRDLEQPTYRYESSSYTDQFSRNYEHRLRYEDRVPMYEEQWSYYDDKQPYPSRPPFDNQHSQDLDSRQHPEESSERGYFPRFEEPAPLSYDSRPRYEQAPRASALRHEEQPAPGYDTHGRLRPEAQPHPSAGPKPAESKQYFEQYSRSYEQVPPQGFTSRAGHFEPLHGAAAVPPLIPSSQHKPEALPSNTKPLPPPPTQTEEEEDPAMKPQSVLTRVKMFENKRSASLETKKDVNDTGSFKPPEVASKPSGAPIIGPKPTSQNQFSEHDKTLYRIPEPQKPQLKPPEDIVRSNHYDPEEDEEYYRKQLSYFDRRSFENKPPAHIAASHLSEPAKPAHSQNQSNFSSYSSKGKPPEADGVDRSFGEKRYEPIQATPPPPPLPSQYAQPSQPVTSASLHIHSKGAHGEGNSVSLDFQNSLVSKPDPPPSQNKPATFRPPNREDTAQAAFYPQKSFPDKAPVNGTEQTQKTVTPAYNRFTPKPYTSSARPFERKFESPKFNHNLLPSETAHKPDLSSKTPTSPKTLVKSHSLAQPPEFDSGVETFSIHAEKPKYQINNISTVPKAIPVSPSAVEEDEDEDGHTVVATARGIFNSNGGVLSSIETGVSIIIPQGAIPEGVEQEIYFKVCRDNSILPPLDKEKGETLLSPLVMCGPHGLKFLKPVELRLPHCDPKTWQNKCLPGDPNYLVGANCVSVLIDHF
inactive: bafetinib -0.061 | [1] 0.008 | nilotinib 0.024 | [2] -0.199 | dasatinib -0.092 | [3] -0.037 | [4] -0.028 | [5] -0.02 | tipifarnib -0.025 | mubritinib 0.073

SLC9A6 isoform 2 (UniProt Q92581)
inactive: bafetinib -0.049 | [1] 0.012 | nilotinib 0.039 | [2] 0.011 | dasatinib 0.017 | [3] -0.002 | [4] -0.019 | [5] 0.026 | tipifarnib 0.047 | mubritinib 0.033

TIMM21 (UniProt Q9BVV7)
inactive: bafetinib -0.149 | [1] 0.058 | nilotinib -0.011 | [2] -0.014 | dasatinib 0.011 | [3] -0.003 | [4] 0.025 | [5] 0.074 | tipifarnib 0.055 | mubritinib -0.011
